Test results published in PubChem BioAssay AID1159580 (chemical genetic matrix, 2015).
The campaign covered roughly 5,500 compounds. About 2,000 (36%) were called active. Inconclusive results (about 18%) are left out. Some of the results follow. Unmarked numbers belong to inactive results. No stated cut-off is given here; in the data, active means normalized growth mostly below about 0.91 (no sharp cut-off); inconclusive means no clear call, values can overlap the other calls; inactive means mostly above about 0.92.

Experiment: chemical genetic growth profiling, strain panel (AID 1159580);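 further: tested at 20 µM; growth read once vehicle control cultures reached saturation at 30 °C; 1 = growth at the plate median or of vehicle wells; lower values mean less growth of the strain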
Conditions: S. cerevisiae deletion strains, growth OD

SMILES: CC(C)(C)c1ccc(C(=O)Nc2ccc(C(F)(F)F)cc2)s1
- normalized growth (locus YAR019C, strain CDC15, active compounds read low): 0.985
- normalized growth (locus YBL105C, strain PKC1, active compounds read low): 0.991
- normalized growth (locus YBR135W, strain CKS1, active compounds read low): 0.994
- normalized growth (locus YBR136W, strain MEC1, active compounds read low): 0.972
- normalized growth (locus YBR160W, strain CDC28, active compounds read low): 0.984
- normalized growth (locus YDL017W, strain CDC7, active compounds read low): 0.997
- normalized growth (locus YDL028C, strain MPS1, active compounds read low): 0.967
- normalized growth (locus YDL101C, strain DUN1, active compounds read low): 1.01
- normalized growth (locus YDL108W, strain KIN28, active compounds read low): 0.972
- normalized growth (locus YDL132W, strain cdc53, active compounds read low): 0.988
- normalized growth (locus YDL214C, strain PRR2, active compounds read low): 0.952
- normalized growth (locus YDR052C, strain DBF4, active compounds read low): 0.996
- normalized growth (locus YDR054C, strain cdc34, active compounds read low): 0.989
- normalized growth (locus YDR226W, strain ADK1, active compounds read low): 0.976
- normalized growth (locus YDR477W, strain SNF1, active compounds read low): 0.952
- normalized growth (locus YER123W, strain YCK3, active compounds read low): 0.968
- normalized growth (locus YER133W, strain GLC7, active compounds read low): 0.977
- normalized growth (locus YFL009W, strain cdc4, active compounds read low): 0.976
- normalized growth (locus YFL029C, strain CAK1, active compounds read low): 0.987
- normalized growth (locus YFR003C, strain YPI1, active compounds read low): 0.999
- normalized growth (locus YFR019W, strain FAB1, active compounds read low): 0.972
- normalized growth (locus YFR028C, strain CDC14, active compounds read low): 0.985
- normalized growth (locus YGR040W, strain KSS1, active compounds read low): 0.954
- normalized growth (locus YGR052W, strain FMP48, active compounds read low): 1
- normalized growth (locus YGR092W, strain DBF2, active compounds read low): 0.966
- normalized growth (locus YHR030C, strain SLT2, active compounds read low): 0.821 (active)
- normalized growth (locus YHR079C, strain IRE1, active compounds read low): 0.963
- normalized growth (locus YHR082C, strain KSP1, active compounds read low): 0.991
- normalized growth (locus YHR205W, strain SCH9, active compounds read low): 0.92
- normalized growth (locus YIL147C, strain SLN1, active compounds read low): 0.989
- normalized growth (locus YJL095W, strain BCK1, active compounds read low): 0.957
- normalized growth (locus YJL128C, strain PBS2, active compounds read low): 0.943
- normalized growth (locus YJL157C, strain FAR1, active compounds read low): 0.976
- normalized growth (locus YJR016C, strain ILV3, active compounds read low): 0.996
- normalized growth (locus YJR066W, strain TOR1 (second series), active compounds read low): 0.967
- normalized growth (locus YJR066W, strain TOR1, active compounds read low): 0.929
- normalized growth (locus YKL048C, strain ELM1, active compounds read low): 0.988
- normalized growth (locus YKL067W, strain YNK1, active compounds read low): 0.944
- normalized growth (locus YKL101W, strain HSL1, active compounds read low): 0.935
- normalized growth (locus YKL193C, strain SDS22, active compounds read low): 0.986
- normalized growth (locus YKL203C, strain TOR2, active compounds read low): 1.05
- normalized growth (locus YLR113W, strain HOG1, active compounds read low): 0.863
- normalized growth (locus YLR133W, strain CKI1, active compounds read low): 0.971
- normalized growth (locus YLR403W, strain SFP1, active compounds read low): 0.974
- normalized growth (locus YML070W, strain DAK1, active compounds read low): 0.944
- normalized growth (locus YMR001C, strain CDC5, active compounds read low): 0.995
- normalized growth (locus YMR205C, strain PFK2 (second series), active compounds read low): 0.975
- normalized growth (locus YMR277W, strain FCP1, active compounds read low): 0.966
- normalized growth (locus YNL006W, strain LST8, active compounds read low): 0.981
- normalized growth (locus YNL020C, strain ARK1, active compounds read low): 0.973
- normalized growth (locus YNL161W, strain CBK1, active compounds read low): 0.985
- normalized growth (locus YNL183C, strain NPR1, active compounds read low): 1.01
- normalized growth (locus YNL207W, strain RIO2, active compounds read low): 0.991
- normalized growth (locus YNL222W, strain SSU72, active compounds read low): 0.988
- normalized growth (locus YNL307C, strain MCK1 (second series), active compounds read low): 0.99
- normalized growth (locus YOL078W, strain AVO1, active compounds read low): 0.989
- normalized growth (locus YOL136C, strain PFK27, active compounds read low): 0.939
- normalized growth (locus YOR061W, strain CKA2, active compounds read low): 1
- normalized growth (locus YOR119C, strain RIO1, active compounds read low): 0.993
- normalized growth (locus YOR231W, strain MKK1, active compounds read low): 0.925
- normalized growth (locus YOR329C, strain SCD5, active compounds read low): 0.999
- normalized growth (locus YPL031C, strain PHO85, active compounds read low): 0.977
- normalized growth (locus YPL153C, strain RAD53, active compounds read low): 0.951
- normalized growth (locus YPL204W, strain HRR25, active compounds read low): 0.951
- normalized growth (locus YPL209C, strain IPL1, active compounds read low): 0.991
- normalized growth (locus YPL256C, strain CLN2, active compounds read low): 0.899
- normalized growth (locus YPR025C, strain CCL1, active compounds read low): 1
- normalized growth (locus YPR106W, strain ISR1, active compounds read low): 0.98
- normalized growth (locus YPR111W, strain DBF20, active compounds read low): 0.955
- normalized growth (strain NNK1, active compounds read low): 0.98
- normalized growth (strain TSCII, active compounds read low): 0.983
